Screening data from PubChem.
Rows were chosen to be rich in hits. Some 10% of all compounds tested hit in one or more screens of this group.
Luciferase inh = Photinus pyralis luciferase inhibition; purified P. pyralis luciferase, luminescence, biochemical; Potency, µM (series often up to 115 µM), usual class: inhibitors; 76,000 compounds, 2.5% hits; AID 1347043; also: nearly all actives have a fitted effect of over 65% in size
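Biochemical qHTS: compound (6-point titration) added to 10uM D-luciferin plus 10uM ATP in Tris acetate pH 7.5 buffer with Mg, Tween-20 and BSA, then purified enzyme at 10nM; light output imaged.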
3T3 cytotox = NIH 3T3 cell cytotoxicity; NIH 3T3 viability, CellTiter-Glo ATP luminescence, 48-72 h; Potency, µM (doses to about 96.7 µM), hits mostly inhibitors; 94,000 compounds, 4.3% hits; AID 1345082; also: nearly all actives have a fitted effect of over 55% in size
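Cytotoxicity is measured as loss of cellular ATP: NIH 3T3 cells (400/well) are exposed to compound for 48 or 72 hr at 37 °C, then CellTiter-Glo luminescence is imaged after 10 min at room temperature.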
hNpr1 antagonist = human Npr1 receptor antagonism; P16066; HEK293 hNpr1 GloSensor cGMP, ANP-stimulated luminescence; Potency, µM (doses to about 46.3 µM), usual class: inhibitors; 76,000 compounds, 1.6% hits; AID 1347048; calls by dose curve; also: nearly all actives have a fitted effect of over 60% in size
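Compound pre-incubated 30 min at room temperature on GloSensor-loaded HEK293 cells stably carrying hNpr1 and the pGS-40F cGMP biosensor. Stimulation uses hNppA at 0.1 nM final; luminescence is taken at baseline and 20 min post-agonist.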
HEK cytotox = kills HEK 293 cells; Potency, µM (doses to about 115 µM), most hits filed as inhibitors; AID 1345083; 94,000 compounds, 6.6% hits; HEK 293 viability, ATP luminescence (CellTiter-Glo), 48-72 h; also: nearly all actives have a fitted effect of over 60% in size
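ATP-coupled CellTiter-Glo luminescence served as viability read-out, recorded 10 min after reagent addition at room temperature. HEK 293 cells, 250 cells/well, had been incubated with pintool-transferred compound for 48 or 72 hr at 37 degree Celsius.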
GPT2 inh = inhibitors of human GPT2 alanine aminotransferase; Q8TD30; Recombinant GPT2, coupled pyruvate oxidase/HRP Amplex Red fluorescence; Potency, µM (top dose mostly 57.7 µM), usual class: inhibitors; 100,000 compounds, 0.25% hits; AID 1671188; also: nearly all actives have a fitted effect of over 60% in size
Target sequence (Q8TD30 whole entry, looked up): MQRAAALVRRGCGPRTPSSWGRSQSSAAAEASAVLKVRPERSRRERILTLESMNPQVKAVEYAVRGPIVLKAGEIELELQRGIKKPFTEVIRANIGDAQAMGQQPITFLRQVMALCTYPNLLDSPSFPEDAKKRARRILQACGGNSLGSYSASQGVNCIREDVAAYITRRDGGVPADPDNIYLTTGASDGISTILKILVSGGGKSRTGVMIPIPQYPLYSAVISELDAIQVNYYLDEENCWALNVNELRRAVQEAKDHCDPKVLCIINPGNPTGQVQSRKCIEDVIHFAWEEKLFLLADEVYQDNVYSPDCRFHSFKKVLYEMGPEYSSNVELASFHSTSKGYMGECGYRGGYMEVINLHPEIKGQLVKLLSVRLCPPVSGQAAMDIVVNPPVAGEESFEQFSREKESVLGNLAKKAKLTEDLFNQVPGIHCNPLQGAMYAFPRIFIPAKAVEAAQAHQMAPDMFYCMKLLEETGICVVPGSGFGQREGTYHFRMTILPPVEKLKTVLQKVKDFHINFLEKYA
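Inhibition is scored from Amplex Red fluorescence generated when pyruvate oxidase and HRP act on pyruvate released by GPT2. Reactions contain 10ng/uL enzyme, 250uM a-KG and 2mM L-alanine and run 30 min at room temperature.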
Each line names hits and unclear results; the compound was inactive in the other large screens. Unless noted, calls follow the shape of the dose curve; as a rule, active = well fitted curve in the direction sought with a large enough effect; inconclusive = small, poorly fitted or top-dose-only effect, or another doubt; inactive = no such curve, though single readings can be large; an effect the other way counts as inactive or inconclusive.

COCC1CCN(c2ccc(-c3nc(CCCc4ccccc4)no3)cn2)C1 (stereo not given)	Luciferase inh inconclusive, 3T3 cytotox inconclusive, hNpr1 antagonist inconclusive, HEK cytotox inconclusive
CC(c1cccs1)N(C)Cc1cccc2ccccc12 (stereo not given)	Luciferase inh inconclusive, 3T3 cytotox inconclusive, HEK cytotox 112µM
COc1ccc(NC(=O)CCC2CCN(C(=O)c3ccccc3F)CC2)c(OC)c1	HEK cytotox inconclusive
CC(C)CCNC(=O)c1c(OCC2CC2)cc(=O)n2c1CCCCC2	3T3 cytotox 35µM, HEK cytotox inconclusive
CC(C)(C)C(=O)NCCNC(=O)c1cccc(-c2ccc(C(F)(F)F)cc2)c1	3T3 cytotox 45µM, HEK cytotox 25µM (no result: Luciferase inh, hNpr1 antagonist)
N#Cc1ccc(CN2CCc3ncc(C(=O)NCCOc4ccccc4)n3CC2)cc1	3T3 cytotox inconclusive, hNpr1 antagonist inconclusive, HEK cytotox 71µM
COc1ccc2nc3n(c2c1)[C@@H](CNC(=O)c1ccccc1)COC3	3T3 cytotox inconclusive
Cc1nnc2ccc(N3CCN(C(=O)c4ccccc4F)CC3)nn12	none (no result: Luciferase inh, hNpr1 antagonist, GPT2 inh)
Cc1ncsc1CN1CCCCCCNC(=O)[C@@H]2C[C@@H](C(=O)N3CCc4ccccc4C3)C[C@@H]21	HEK cytotox 89µM
COc1ccc(-c2nc(CN3CCC(F)(F)CC3)c(C)o2)c(OC)c1C	3T3 cytotox inconclusive, HEK cytotox inconclusive
O=C(NC1CCCCCC1)C1CCN(C(=O)c2ncn3c2COC(c2ccc(F)cc2)C3)CC1 (stereo not given)	none
Cc1ccc(C2NC(=O)N(CC(=O)NC(C)(C)C)C3=C2C(=O)OC3)cc1 (stereo not given)	none
O=C(c1ccccc1)N1CCC2(CC1)C(=O)NN=C2c1cccnc1	none
COc1cccc(CN2CCC(Cc3ncc(C)n3CC3CC3)C2)c1OC (stereo not given)	3T3 cytotox inconclusive, HEK cytotox 44.7µM
CN(C)CCNc1cc(-c2ccc3ccccc3n2)c2cc[nH]c2n1	3T3 cytotox inconclusive, HEK cytotox 40µM
O=C(NC1CCCN(c2cc(-c3ccc(F)cc3)[nH]n2)C1)c1ccc2nc[nH]c2c1 (stereo not given)	Luciferase inh 16µM, 3T3 cytotox inconclusive, HEK cytotox inconclusive
O=C1Nc2ccccc2O[C@H]2C[C@@H]1N(Cc1ccc(C(F)(F)F)cc1)C2	3T3 cytotox inconclusive, hNpr1 antagonist inconclusive, HEK cytotox 70.8µM, GPT2 inh inconclusive
CNC(=O)CCn1ncc2cc(OCc3ccccc3-c3cccc(OC)c3F)ccc21	3T3 cytotox 45µM, HEK cytotox inconclusive
CCOC(=O)C1CCN(C(=O)c2ccc3nnc(Cc4ccco4)n3c2)CC1	none (no result: Luciferase inh, hNpr1 antagonist)
CCc1[nH]c2c(CNC(=O)CC3C(=O)NCCN3C(C)C)cc(C)cc2c1C (stereo not given)	none
CC1=C[C@@H](CNC(=O)CCC(=O)O)[C@H](C(C)C)C[C@H]1Cc1nc2ccc(F)cc2[nH]1	none
O=C(O)C1c2ccccc2C(=O)N(Cc2ccccc2)C12CCCC2 (stereo not given)	none
O=C(Cc1ccsc1)N1CCC(OCC2CC2)C1 (stereo not given)	none (no result: Luciferase inh, hNpr1 antagonist)
CCN1c2cc(C(=O)Nc3cccc(SC)c3)ccc2C(=O)N2CCCCCC21 (stereo not given)	3T3 cytotox 22µM, hNpr1 antagonist inconclusive, HEK cytotox 22µM
O=C(c1cnc(Cc2c(Cl)cccc2Cl)[nH]c1=O)N1CCOCC1	none
O=C(NCc1cccc(F)c1)C1CCN(Cc2ccccc2-c2ccccc2F)CC1	3T3 cytotox inconclusive, HEK cytotox 39.8µM (no result: Luciferase inh, hNpr1 antagonist, GPT2 inh)
CN(C)c1ccc(NC(=O)c2cc(-c3ccccc3C(F)(F)F)nc3c2cnn3C)cc1	3T3 cytotox inconclusive, HEK cytotox 25µM (no result: Luciferase inh, hNpr1 antagonist, GPT2 inh)
CCCNC(=O)NC[C@H]1O[C@@H]2C[C@@H](CC(=O)NCCOC)O[C@@H]2[C@@H]1O	none
O=C(NCc1ccc(C(F)(F)F)cc1)C1CCN(C(=O)c2ccc(-c3cncnc3)cc2)CC1	3T3 cytotox 18µM, HEK cytotox inconclusive (no result: Luciferase inh, hNpr1 antagonist, GPT2 inh)
FC(F)(F)Oc1ccc(Nc2cnc3ccc(N4CCOCC4)nn23)cc1	3T3 cytotox inconclusive, HEK cytotox 50µM
CN1CCN(c2ccc(-c3nccc4c(=O)cc(N5CCOCC5)oc34)cn2)CC1	3T3 cytotox inconclusive
Cc1ccccc1-c1cnc2n[nH]c(-c3ccc4c(c3)OCO4)c2n1	3T3 cytotox 25µM, HEK cytotox 45µM, GPT2 inh inconclusive
